# The list is not random: actives were taken first. Their share in the collection is about 2.3%.
# A549 tox: Nrf2 qHTS screen for inhibitors: counterscreen for cytotoxicity; 390,000 compounds, 0.16% hits; AID 504648, 2011; A549 ARE-Fluc cells, CellTiter-Fluor viability, 18-24 h; Potency, µM (highest dose often 46 µM), usual class: inhibitors
#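 A549 ARE_Fluc cells in 5% FBS OPTI-MEM were exposed to compounds in concentration-response for 18-24 h at 37 deg C. Viability was read by CellTiter-Fluor fluorescence (Ex 405/Em 525) after 30 min, before the luciferase read.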
# Nrf2 inh: Nrf2 qHTS screen for inhibitors; Potency, µM (doses to about 46 µM), actives largely listed as inhibitors; 360,000 compounds, 2.1% hits; A549 ARE-Fluc reporter, luciferase luminescence, 18-24 h; also: nearly all actives have a fitted effect of over 60% in size
#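 Two sequential reads on A549 ARE_Fluc cells exposed to compound for 18-24 h: a CellTiter-Fluor fluorescence read for viability, then a luciferase luminescence read for Nrf2/ARE activity.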
# IDH1 R132H inh: qHTS for Inhibitors of mutant isocitrate dehydrogenase 1 (IDH1): qHTS. IDH1-R132H enzyme, NADPH consumption, diaphorase/resazurin fluorescence. Potency, µM (series often up to 76.6 µM), usual class: inhibitors. 390,000 compounds, 0.093% hits. AID 602179, 2012; also: nearly all actives have a fitted effect of over 65% in size
#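 IDH1-R132H (0.5 ug/mL) preincubated 30 min with compound, then NADPH (0.016 mM) and alpha-KG (2 mM) added; 80 min at RT, pH 7.5. Remaining NADPH coupled via diaphorase/resazurin to fluorescence (540/590 nm); concentration-response curves normalized to no-enzyme control.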
# Anesthetic bind: qHTS Assay for Identification of Novel General Anesthetics | Ferritin light chain (Equus caballus), P02791 | apoferritin/1-aminoanthracene competitive binding, fluorescence | Potency, µM (top dose mostly 77.5 µM), hits mostly inhibitors | 350,000 compounds, 0.074% hits; also: nearly all actives have a fitted effect of over 20% in size
# Target sequence (P02791 2-175 limits assumed): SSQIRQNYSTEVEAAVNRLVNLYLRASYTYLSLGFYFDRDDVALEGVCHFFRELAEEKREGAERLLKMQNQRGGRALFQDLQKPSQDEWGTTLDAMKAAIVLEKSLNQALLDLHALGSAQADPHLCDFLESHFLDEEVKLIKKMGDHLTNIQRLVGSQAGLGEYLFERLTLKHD
#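 In PBS, apoferritin at 10 uM is loaded with 1-AMA from a 50% saturated solution. After 10 min of compound exposure at ambient temperature, reduced 535 nm fluorescence indicates probe displacement.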
# Giardia killer: Small Molecules that selectively kill Giardia lamblia: qHTS | AID 540267, 2011 | activity change, % at 7.66 µM, hits read low | 340,000 compounds, 0.15% hits | Giardia lamblia trophozoite viability; in the data active = activity change below about -80%; inconclusive = between about -30% and that limit;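 also: parasites exposed to compound for two days anaerobically before the ATP read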
#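 Compounds were tested on trophozoites seeded at 100 cells/well and held 48 hrs at 37 deg C anaerobically. An ATP-based luminescent kit measured the remaining live cells.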
# Nrf2 ARE act: qHTS of Nrf2 Activators; AREc32 ARE-luciferase reporter (MCF7-derived line), luminescence, 24 h; Potency, µM (series often up to 46.1 µM), most hits filed as activators; 410,000 compounds, 0.31% hits; AID 624171, 2012; also: nearly all actives have a fitted effect of over 65% in size
#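 AREc32 cells carrying an ARE-driven firefly luciferase reporter were seeded at 1000 cells/well in OPTI-MEM with 5% FBS, then exposed to compound for 24 hr at 37 deg C. Luminescence was read with Steady-Glo after 30 min at RT.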
# Hits are given with their value; 0 = inactive; ? = inconclusive; - = no result given. Unless noted, calls follow the shape of the dose curve; as a rule, active = well fitted curve in the direction sought with a large enough effect; inconclusive = small, poorly fitted or top-dose-only effect, or another doubt; inactive = no such curve, though single readings can be large; an effect the other way counts as inactive or inconclusive.
SMILES,A549 tox,Nrf2 inh,IDH1 R132H inh,Anesthetic bind,Giardia killer,Nrf2 ARE act
c1ccc(-c2noc(CSc3nnc(Cc4cccs4)n3-c3ccccc3)n2)cc1,0,?,0,0,0,0
C=Cc1ccc(Cn2c(C(=O)O)c(CNCc3cccs3)c3ccc(C)cc32)cc1,14.6µM,0,0,0,-,0
CCC(=O)NC(c1cc(Cl)c2cccnc2c1O)c1cccn1C (configuration not stated),0,26µM,-,-,-,-
O=C1NC[C@@H](CCCCN2C[C@H](Cc3ccc(O)cc3)N(CC3CCCCC3)C(=O)C2=O)N(Cc2ccccc2)C1=O,-,-,-,-,-,0
Cc1cc(C)c(/C=C/c2onc(C)c2S(=O)(=O)N2CCC(C(=O)N3CCN(c4ccc(Cl)cc4)CC3)CC2)c(C)c1,0,-,0,0,-,0
O=C(Nc1ncnc2nc[nH]c12)c1ccccc1,0,0,-,-,0,-
O=c1[nH]n(Cc2ccccc2)c(=O)c2ccccc12,0,-,0,?,0,5µM
COC(=O)c1sc(NC(=O)c2cc(-c3ccccc3)nc3ccccc23)c(C#N)c1C,?,9.2µM,0,0,0,0
Cc1ccc(O)c(NC(=O)c2cc(C)no2)c1,0,?,0,0,0,13µM
CCOC(=O)c1sc(NC(=O)c2cc(-c3ccc(C)cc3)nc3ccccc23)c(C#N)c1C,0,0,0,0,0,0
COc1ccc(NC(=O)Nc2nnc(-c3ccccc3F)s2)cc1,0,?,0,0,0,?
O=C(NCc1ccc(F)cc1)c1ccc(CSc2nc3ccncc3n2Cc2ccc(F)cc2)cc1,0,?,0,0,-,0
Cc1ccc2c(c1)S/C(=C\c1cccc[n+]1C)N2CCO,0,4.6µM,0,0,0,0
COCCNc1ncnc2c1ncn2[C@H]1CN(Cc2ccc(-c3ccccc3)cc2)C[C@@H](CO)O1,-,-,-,-,-,0
Cc1cc(C)n2nc(/C(C#N)=C/c3ccccn3)c(C#N)c2n1,0,0,0,0,0,7.9µM
CN1C/C(=C\c2ccc(N3CCOCC3)cc2)C(=O)/C(=C/c2ccc(N3CCOCC3)cc2)C1,0,0,0,0,0,11µM
Cc1ccc(C(=O)Nc2ccc(NC(=O)c3cccs3)cc2)cc1[N+](=O)[O-],0,0,0,0,0,0
O=C(c1ccncc1)N1CCCC(N2CCN(c3cccc(C(F)(F)F)c3)CC2)C1 (configuration not stated),0,?,0,0,0,0
Cc1ccc(S(=O)c2ccc([N+](=O)[O-])c3nonc23)cc1 (configuration not stated),-,-,0,-,-,18µM
O=C(NCc1ccccn1)C1CCCN(S(=O)(=O)c2cc(Cl)ccc2Cl)C1 (configuration not stated),?,0,0,-,-83,?
CN(C)/C=C/C(=O)c1ccc(Cl)c([N+](=O)[O-])c1,0,0,0,0,0,12.6µM
O=C(c1ccco1)N1CCN(/C=C2\Nc3ccccc3C(=O)N2c2ccc(F)cc2)CC1,0,0,-,-,0,-
Cn1c2ccsc2c2cnn(Cc3ccccc3F)c(=O)c21,0,0,-,-,-,-
Cc1ccc2nsnc2c1S(=O)(=O)Nc1cccc2nsnc12,0,0,0,0,0,0

# Bioassay records (PubChem BioAssay)
